Measurements published in PubChem BioAssay (NCI).
The panel holds about 79,000 compounds, 15% with a hit somewhere; the sample as a whole holds those more often. A number with no mark means an inactive call. Active and inactive are the calls of the source. No stated cut-off is given here; in the data, active means growth inhibition above about 70%; inactive means the rest.

Experiments:
[1] = NCI Yeast Anticancer Drug Screen. Data for the wt1 strain (AID 149);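 further: 0% = growth of vehicle-treated wt1 cultures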; settings: S. cerevisiae wt1 strain (SPY 50644) growth inhibition, hits give high values
Summary of the method: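 Each compound is tested on wt1 yeast and the loss of growth versus vehicle gives the inhibition value.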

[2] = NCI Yeast Anticancer Drug Screen. Data for the rad50EPP+ strain (AID 151);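 further: 0% = growth of vehicle-treated control cultures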; settings: S. cerevisiae rad50 mutant strain, hits give high values
Summary of the method: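 Strain rad50EPP+; compound exposure; % growth inhibition vs vehicle.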

[3] = NCI Yeast Anticancer Drug Screen. Data for the mgt1 strain (AID 153); settings: S. cerevisiae mgt1 mutant growth inhibition, hits give high values
Summary of the method: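 Read-out: yeast growth inhibition vs vehicle control. Strain mgt1, drawn from a panel altered in DNA damage repair or cell cycle control.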

[4] = NCI Yeast Anticancer Drug Screen. Data for the rad50 strain (AID 155);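 further: 0% = growth of vehicle-only cultures of the same strain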; settings: S. cerevisiae rad50 strain growth inhibition, hits give high values
Summary of the method: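 Vehicle-treated cultures provide the reference for the growth inhibition reported for compound-exposed, repair-deficient yeast.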

[5] = NCI Yeast Anticancer Drug Screen. Data for the mec2-1 strain (AID 157); settings: S. cerevisiae mec2-1 strain, hits give high values
Summary of the method: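 Cells of the genetically defined mec2-1 yeast strain are incubated with test compound. Inhibition of growth is calculated against vehicle-treated controls.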

[6] = NCI Yeast Anticancer Drug Screen. Data for the rad14 strain (AID 159);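 further: 0% = growth of vehicle-treated control cultures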; settings: S. cerevisiae rad14 strain growth inhibition, hits give high values
Summary of the method: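 Inhibition of growth is reported for a repair-deficient yeast mutant following compound treatment, calculated relative to cultures that received vehicle.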

[7] = NCI Yeast Anticancer Drug Screen. Data for the sgs1 mgt1 strain (AID 161);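 further: 0% = growth of cultures given vehicle only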; settings: S. cerevisiae sgs1 mgt1 strain, hits give high values
Summary of the method: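 Test agents were incubated with a DNA-repair-mutant yeast strain. Growth was then read and compared against vehicle-treated controls.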

[8] = NCI Yeast Anticancer Drug Screen. Data for the CLN2oe strain (AID 163);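 further: 0% = growth of vehicle-only control cultures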; settings: S. cerevisiae CLN2oe strain, hits give high values
Summary of the method: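 Strain altered in cell-cycle control, incubated with compound; growth compared to solvent-treated controls.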

[9] = NCI Yeast Anticancer Drug Screen. Data for the cln2 rad14 strain (AID 165);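 further: 0% = growth equal to vehicle treated cultures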; settings: S. cerevisiae cln2 rad14 strain, hits give high values
Summary of the method: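 The screen exposed genetically defined yeast (cln2 rad14) to test compounds and scored growth inhibition relative to vehicle-treated controls.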

[10] = NCI Yeast Anticancer Drug Screen. Data for the bub3 strain (AID 167); settings: S. cerevisiae bub3 mutant strain, hits give high values
Summary of the method: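 Mutant yeast screening strain plus compound; vehicle-treated cultures serve as the 0% inhibition reference.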

[11] = NCI Yeast Anticancer Drug Screen. Data for the wt2 strain (AID 169); settings: S. cerevisiae wt2 strain growth inhibition, hits give high values
Summary of the method: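 Steps: yeast strain treated with compound; growth recorded; inhibition calculated relative to cultures given vehicle alone.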

[12] = NCI Yeast Anticancer Drug Screen. Data for the mlh1 strain (AID 171);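 further: 0% = growth of vehicle-treated control cultures of the same strain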; settings: S. cerevisiae mlh1 strain growth inhibition, hits give high values
Summary of the method: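 Yeast screen: mutant strain plus compound, growth scored against vehicle control wells.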

[13] = NCI Yeast Anticancer Drug Screen. Data for the sgs1 strain (AID 173);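 further: 0% = growth of vehicle-only control cultures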; settings: S. cerevisiae sgs1 mutant, hits give high values
Summary of the method: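 Inhibition of yeast growth served as the measure. The mutant strain was treated with each compound, and growth was normalised to cultures receiving vehicle alone.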

[14] = NCI Yeast Anticancer Drug Screen. Data for the mlh1 rad18 strain (AID 175); settings: S. cerevisiae mlh1 rad18 strain growth inhibition, hits give high values
Summary of the method: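 Compound-treated yeast growth, normalised to vehicle controls. Strain bears defined DNA repair mutations.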

[15] = NCI Yeast Anticancer Drug Screen. Data for the rad18 strain (AID 177); settings: S. cerevisiae rad18 mutant growth inhibition, hits give high values
Summary of the method: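 Inhibition values reflect reduced yeast growth compared with vehicle-treated controls, using a strain engineered with a DNA damage repair defect.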

[16] = NCI Yeast Anticancer Drug Screen. Data for the rad52 strain (AID 147);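 further: 0% = growth of vehicle-treated control cultures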; settings: S. cerevisiae rad52 mutant growth inhibition, hits give high values
Summary of the method: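 Genetically altered yeast (DNA damage repair defect) treated with compound; inhibition calculated relative to vehicle.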

[17] = at 5.0 µM (retest, dose inferred, filed as 0.5)
[18] = at 50.0 µM (retest, dose inferred, filed as 5.0)

Cn1ccnc1Oc1ccc(Cl)cc1
growth inhibition ([1]; at 1.2 µM): 1% | growth inhibition ([1]; at 3.7 µM): 5% | growth inhibition ([1]; at 11.0 µM): 22% | growth inhibition ([1]; at 33.0 µM): 50% | growth inhibition ([1]; at 100.0 µM): 97% (active) | growth inhibition ([2]; at 1.2 µM): -5% | growth inhibition ([2]; at 3.7 µM): -22% | growth inhibition ([2]; at 11.0 µM): 0% | growth inhibition ([2]; at 33.0 µM): 30% | growth inhibition ([2]; at 100.0 µM): 37% | growth inhibition ([3]; at 1.2 µM): -4% | growth inhibition ([3]; at 3.7 µM): -5% | growth inhibition ([3]; at 11.0 µM): 0% | growth inhibition ([3]; at 33.0 µM): 15% | growth inhibition ([3]; at 100.0 µM): 98% (active) | growth inhibition ([4]; at 1.2 µM): -9% | growth inhibition ([4]; at 3.7 µM): -9% | growth inhibition [4, 17]: -121% | growth inhibition ([4]; at 11.0 µM): 3% | growth inhibition ([4]; at 33.0 µM): 76% (active) | growth inhibition [4, 18]: 83% (active) | growth inhibition ([4]; at 50.0 µM): 81.2% (active) | growth inhibition ([4]; at 100.0 µM): 97% (active) | growth inhibition ([5]; at 1.2 µM): -2% | growth inhibition ([5]; at 3.7 µM): 0% | growth inhibition [5, 17]: -46% | growth inhibition ([5]; at 11.0 µM): 4% | growth inhibition ([5]; at 33.0 µM): 17% | growth inhibition [5, 18]: 26% | growth inhibition ([5]; at 50.0 µM): 58.3% | growth inhibition ([5]; at 100.0 µM): 97% (active) | growth inhibition ([6]; at 1.2 µM): -5% | growth inhibition ([6]; at 3.7 µM): 4% | growth inhibition ([6]; at 11.0 µM): 26% | growth inhibition ([6]; at 33.0 µM): 46% | growth inhibition ([6]; at 100.0 µM): 98% (active) | growth inhibition [7, 17]: -61% | growth inhibition [7, 18]: 37% | growth inhibition ([7]; at 50.0 µM): 32.1% | growth inhibition ([8]; at 1.2 µM): -8% | growth inhibition ([8]; at 3.7 µM): -3% | growth inhibition ([8]; at 11.0 µM): -2% | growth inhibition ([8]; at 33.0 µM): 16% | growth inhibition ([8]; at 100.0 µM): 93% (active) | growth inhibition [9, 17]: -52% | growth inhibition [9, 18]: -6% | growth inhibition ([9]; at 50.0 µM): -55.4% | growth inhibition ([10]; at 1.2 µM): -6% | growth inhibition ([10]; at 3.7 µM): -3% | growth inhibition [10, 17]: -65% | growth inhibition ([10]; at 11.0 µM): 0% | growth inhibition ([10]; at 33.0 µM): 25% | growth inhibition [10, 18]: 55% | growth inhibition ([10]; at 50.0 µM): 38.1% | growth inhibition ([10]; at 100.0 µM): 97% (active) | growth inhibition ([11]; at 1.2 µM): -7% | growth inhibition ([11]; at 3.7 µM): 7% | growth inhibition ([11]; at 11.0 µM): 30% | growth inhibition ([11]; at 33.0 µM): 78% (active) | growth inhibition ([11]; at 100.0 µM): 99% (active) | growth inhibition ([12]; at 1.2 µM): -11% | growth inhibition ([12]; at 3.7 µM): -4% | growth inhibition ([12]; at 11.0 µM): 0% | growth inhibition ([12]; at 33.0 µM): 45% | growth inhibition ([12]; at 100.0 µM): 98% (active) | growth inhibition ([13]; at 1.2 µM): -15% | growth inhibition ([13]; at 3.7 µM): -5% | growth inhibition ([13]; at 11.0 µM): 15% | growth inhibition ([13]; at 33.0 µM): 83% (active) | growth inhibition ([13]; at 100.0 µM): 98% (active) | growth inhibition [14, 17]: -131% | growth inhibition [14, 18]: 74% (active) | growth inhibition ([14]; at 50.0 µM): 89.2% (active) | growth inhibition ([15]; at 1.2 µM): -7% | growth inhibition ([15]; at 3.7 µM): -1% | growth inhibition ([15]; at 11.0 µM): 6% | growth inhibition ([15]; at 33.0 µM): 55% | growth inhibition ([15]; at 100.0 µM): 97% (active)

CCCCCCCCCC/C=C\C(=O)O
growth inhibition ([16]; at 1.2 µM): -3% | growth inhibition ([16]; at 3.7 µM): -1% | growth inhibition ([16]; at 11.0 µM): -9% | growth inhibition ([16]; at 33.0 µM): -13% | growth inhibition ([16]; at 100.0 µM): 97% (active) | growth inhibition ([2]; at 1.2 µM): 0% | growth inhibition ([2]; at 3.7 µM): -1% | growth inhibition ([2]; at 11.0 µM): 0% | growth inhibition ([2]; at 33.0 µM): 62% | growth inhibition ([2]; at 100.0 µM): 75% (active) | growth inhibition ([3]; at 1.2 µM): -36% | growth inhibition ([3]; at 3.7 µM): -10% | growth inhibition ([3]; at 11.0 µM): -22% | growth inhibition ([3]; at 33.0 µM): -9% | growth inhibition ([3]; at 100.0 µM): 98% (active) | growth inhibition ([4]; at 1.2 µM): 15% | growth inhibition ([4]; at 3.7 µM): 10% | growth inhibition [4, 17]: 39% | growth inhibition ([4]; at 11.0 µM): -5% | growth inhibition ([4]; at 33.0 µM): 8% | growth inhibition [4, 18]: 68% | growth inhibition ([4]; at 50.0 µM): 78% (active) | growth inhibition ([4]; at 100.0 µM): 97% (active) | growth inhibition ([5]; at 1.2 µM): 4% | growth inhibition ([5]; at 3.7 µM): 5% | growth inhibition [5, 17]: 36% | growth inhibition ([5]; at 11.0 µM): -11% | growth inhibition ([5]; at 33.0 µM): 49% | growth inhibition [5, 18]: 74% (active) | growth inhibition ([5]; at 50.0 µM): 79.8% (active) | growth inhibition ([5]; at 100.0 µM): 95% (active) | growth inhibition [7, 17]: -18% | growth inhibition [7, 18]: 58% | growth inhibition ([7]; at 50.0 µM): 88.5% (active) | growth inhibition ([8]; at 1.2 µM): 15% | growth inhibition ([8]; at 3.7 µM): 25% | growth inhibition ([8]; at 11.0 µM): 7% | growth inhibition ([8]; at 33.0 µM): -20% | growth inhibition ([8]; at 100.0 µM): 97% (active) | growth inhibition [9, 17]: 67% | growth inhibition [9, 18]: 73% (active) | growth inhibition ([9]; at 50.0 µM): 46.5% | growth inhibition ([10]; at 1.2 µM): -6% | growth inhibition ([10]; at 3.7 µM): -15% | growth inhibition [10, 17]: -7% | growth inhibition ([10]; at 11.0 µM): -29% | growth inhibition ([10]; at 33.0 µM): -10% | growth inhibition [10, 18]: 73% (active) | growth inhibition ([10]; at 50.0 µM): 85.8% (active) | growth inhibition ([10]; at 100.0 µM): 97% (active) | growth inhibition ([11]; at 1.2 µM): -14% | growth inhibition ([11]; at 3.7 µM): -15% | growth inhibition ([11]; at 11.0 µM): -18% | growth inhibition ([11]; at 33.0 µM): -7% | growth inhibition ([11]; at 100.0 µM): 97% (active) | growth inhibition ([12]; at 1.2 µM): -10% | growth inhibition ([12]; at 3.7 µM): -4% | growth inhibition ([12]; at 11.0 µM): -20% | growth inhibition ([12]; at 33.0 µM): 10% | growth inhibition ([12]; at 100.0 µM): 97% (active) | growth inhibition ([13]; at 1.2 µM): -7% | growth inhibition ([13]; at 3.7 µM): -5% | growth inhibition ([13]; at 11.0 µM): -9% | growth inhibition ([13]; at 33.0 µM): 19% | growth inhibition ([13]; at 100.0 µM): 98% (active) | growth inhibition [14, 17]: 37% | growth inhibition [14, 18]: 69% | growth inhibition ([14]; at 50.0 µM): 73.8% (active) | growth inhibition ([15]; at 1.2 µM): 0% | growth inhibition ([15]; at 3.7 µM): 1% | growth inhibition ([15]; at 11.0 µM): -5% | growth inhibition ([15]; at 33.0 µM): 19% | growth inhibition ([15]; at 100.0 µM): 97% (active)
